Test results: PubChem BioAssay (NCI)
About 79,000 compounds went through this panel and 15% of them were active in at least one assay; those are over-represented in the sample as a whole. The source made the active and inactive calls. No stated cut-off is given here; in the data, active means growth inhibition above about 70%; inactive means the rest.

Experiments:
[1] = NCI Yeast Anticancer Drug Screen. Data for the rad52 strain (AID 147);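 further: 0% = growth of vehicle-treated control cultures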; conditions: S. cerevisiae rad52 mutant growth inhibition, active compounds read high
How it was run: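 Yeast strain carrying a DNA damage repair alteration was exposed to test compounds. Growth inhibition was measured relative to vehicle-treated controls.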

[2] = NCI Yeast Anticancer Drug Screen. Data for the wt1 strain (AID 149);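 further: 0% = growth of vehicle-treated wt1 cultures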; conditions: S. cerevisiae wt1 strain (SPY 50644) growth inhibition, active compounds read high
How it was run: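 wt1 strain grown with compound or vehicle; inhibition taken from the growth difference.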

[3] = NCI Yeast Anticancer Drug Screen. Data for the rad50EPP+ strain (AID 151);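 further: 0% = growth of vehicle-treated control cultures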; conditions: S. cerevisiae rad50 mutant strain, active compounds read high
How it was run: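 Yeast strain carrying rad50 alteration (rad50EPP+) exposed to compounds; growth inhibition measured relative to vehicle-treated controls.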

[4] = NCI Yeast Anticancer Drug Screen. Data for the mgt1 strain (AID 153); conditions: S. cerevisiae mgt1 mutant growth inhibition, active compounds read high
How it was run: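 Yeast mgt1 strain (DNA repair/cell-cycle alteration panel) exposed to compounds; growth inhibition measured relative to vehicle-treated controls.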

[5] = NCI Yeast Anticancer Drug Screen. Data for the rad50 strain (AID 155);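 further: 0% = growth of vehicle-only cultures of the same strain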; conditions: S. cerevisiae rad50 strain growth inhibition, active compounds read high
How it was run: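 DNA repair mutant yeast, compound exposure, growth read-out; inhibition is taken relative to vehicle.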

[6] = NCI Yeast Anticancer Drug Screen. Data for the mec2-1 strain (AID 157); conditions: S. cerevisiae mec2-1 strain, active compounds read high
How it was run: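 mec2-1 yeast strain, carrying an alteration in DNA damage repair or cell cycle control, was exposed to compounds; growth inhibition was measured relative to vehicle-treated controls.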

[7] = NCI Yeast Anticancer Drug Screen. Data for the rad14 strain (AID 159);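 further: 0% = growth of vehicle-treated control cultures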; conditions: S. cerevisiae rad14 strain growth inhibition, active compounds read high
How it was run: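 DNA repair-defective yeast, compound-exposed; % growth inhibition derived by comparison with vehicle-treated controls.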

[8] = NCI Yeast Anticancer Drug Screen. Data for the sgs1 mgt1 strain (AID 161);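 further: 0% = growth of cultures given vehicle only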; conditions: S. cerevisiae sgs1 mgt1 strain, active compounds read high
How it was run: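 Percent growth inhibition was derived by comparing compound-exposed mutant yeast with vehicle-exposed cultures. The strain carries alterations in DNA damage repair.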

[9] = NCI Yeast Anticancer Drug Screen. Data for the CLN2oe strain (AID 163);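 further: 0% = growth of vehicle-only control cultures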; conditions: S. cerevisiae CLN2oe strain, active compounds read high
How it was run: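 Yeast cells carrying a defined cell-cycle control alteration were exposed to test compounds. Growth inhibition was scored against vehicle-treated control cultures.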

[10] = NCI Yeast Anticancer Drug Screen. Data for the cln2 rad14 strain (AID 165);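 further: 0% = growth equal to vehicle treated cultures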; conditions: S. cerevisiae cln2 rad14 strain, active compounds read high
How it was run: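 Yeast carrying cln2 and rad14 alterations (cell cycle control and DNA damage repair) were exposed to compounds. Growth inhibition was measured against vehicle-treated controls.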

[11] = NCI Yeast Anticancer Drug Screen. Data for the bub3 strain (AID 167); conditions: S. cerevisiae bub3 mutant strain, active compounds read high
How it was run: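 In this screen, a yeast mutant lacking normal mitotic checkpoint function is challenged with compound. Relative growth versus vehicle gives the inhibition value.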

[12] = NCI Yeast Anticancer Drug Screen. Data for the wt2 strain (AID 169);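 further: 0% = growth of vehicle-treated yeast cultures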; conditions: S. cerevisiae wt2 strain growth inhibition, active compounds read high
How it was run: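 Yeast cells were exposed to test compounds, and growth inhibition was measured relative to vehicle-treated controls.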

[13] = NCI Yeast Anticancer Drug Screen. Data for the mlh1 strain (AID 171);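 further: 0% = growth of vehicle-treated control cultures of the same strain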; conditions: S. cerevisiae mlh1 strain growth inhibition, active compounds read high
How it was run: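 Yeast carrying a defined genetic alteration in DNA damage repair or cell cycle control were exposed to test compounds. Growth inhibition was measured relative to vehicle-treated controls.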

[14] = NCI Yeast Anticancer Drug Screen. Data for the sgs1 strain (AID 173);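 further: 0% = growth of vehicle-only control cultures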; conditions: S. cerevisiae sgs1 mutant, active compounds read high
How it was run: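 Yeast mutant strains carrying defined defects in DNA damage repair or cell cycle control were exposed to test compounds. Growth inhibition was scored against vehicle-treated controls.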

[15] = NCI Yeast Anticancer Drug Screen. Data for the mlh1 rad18 strain (AID 175); conditions: S. cerevisiae mlh1 rad18 strain growth inhibition, active compounds read high
How it was run: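 Growth inhibition of the yeast strain was measured after compound exposure and expressed relative to vehicle-treated controls. The strain carries defined defects in DNA damage repair.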

[16] = NCI Yeast Anticancer Drug Screen. Data for the rad18 strain (AID 177); conditions: S. cerevisiae rad18 mutant growth inhibition, active compounds read high
How it was run: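 Yeast carrying a defined DNA damage repair alteration were exposed to compounds. Growth inhibition was expressed relative to vehicle-treated controls.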

[17] = at 5.0 µM (retest, dose inferred, filed as 0.5)
[18] = at 50.0 µM (retest, dose inferred, filed as 5.0)

Measured: growth inhibition

COc1cc(N)ccc1Nc1c2ccccc2nc2ccccc12
inactive: [1]; at 1.2 µM -4% | [1]; at 3.7 µM 33% | [2]; at 1.2 µM -17% | [2]; at 3.7 µM -16% | [2]; at 11.0 µM -19% | [2]; at 33.0 µM -17% | [2]; at 100.0 µM 69% | [3]; at 1.2 µM -9% | [3]; at 3.7 µM -11% | [3]; at 11.0 µM 10% | [3]; at 33.0 µM 59% | [4]; at 1.2 µM 2% | [4]; at 3.7 µM 25% | [4]; at 11.0 µM 32% | [4]; at 33.0 µM 51% | [5]; at 1.2 µM 6% | [5]; at 3.7 µM 32% | [5]; at 50.0 µM 36.3% | [6]; at 1.2 µM -45% | [6]; at 3.7 µM -30% | [6]; [17] 20% | [6]; at 11.0 µM -27% | [6]; at 33.0 µM 2% | [6]; at 50.0 µM 42.4% | [7]; at 1.2 µM -43% | [7]; at 3.7 µM -25% | [7]; at 11.0 µM -5% | [7]; at 33.0 µM 13% | [7]; at 100.0 µM 66% | [8]; [17] 58% | [9]; at 1.2 µM 29% | [9]; at 3.7 µM 11% | [9]; at 11.0 µM 6% | [9]; at 33.0 µM 29% | [10]; [17] 40% | [11]; at 1.2 µM 8% | [11]; at 3.7 µM 15% | [11]; [17] 42% | [11]; at 11.0 µM 14% | [11]; at 33.0 µM 28% | [11]; at 50.0 µM 63% | [12]; at 1.2 µM 6% | [12]; at 3.7 µM 9% | [12]; at 11.0 µM 9% | [12]; at 33.0 µM 31% | [13]; at 1.2 µM -24% | [13]; at 3.7 µM -15% | [13]; at 11.0 µM -16% | [13]; at 33.0 µM 11% | [14]; at 1.2 µM -16% | [14]; at 3.7 µM 1% | [14]; at 11.0 µM -4% | [14]; at 33.0 µM 36% | [15]; at 50.0 µM 65.7% | [16]; at 1.2 µM -2% | [16]; at 3.7 µM -11% | [16]; at 11.0 µM -4% | [16]; at 33.0 µM 7%
active: [1]; at 11.0 µM 70% | [1]; at 33.0 µM 82% | [1]; at 100.0 µM 86% | [3]; at 100.0 µM 88% | [4]; at 100.0 µM 89% | [5]; [17] 90% | [5]; at 11.0 µM 74% | [5]; at 33.0 µM 89% | [5]; [18] 95% | [5]; at 100.0 µM 91% | [6]; [18] 92% | [6]; at 100.0 µM 84% | [8]; [18] 97% | [8]; at 50.0 µM 84.9% | [9]; at 100.0 µM 81% | [10]; [18] 83% | [10]; at 50.0 µM 80.8% | [11]; [18] 86% | [11]; at 100.0 µM 85% | [12]; at 100.0 µM 86% | [13]; at 100.0 µM 80% | [14]; at 100.0 µM 92% | [15]; [17] 81% | [15]; [18] 94% | [16]; at 100.0 µM 82%
